Unmarked numbers belong to inactive results. Active and inactive are the calls of the source.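 The calls were made as follows: active = normalized viability below 100% at a tested concentration; inactive = the rest.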
experiment: ovarian cancer cell viability with rucaparib, profiling panel, oncology-focused library, rucaparib conditional (AID 1508598); details: patient-derived ovarian cancer cells, CellTiter-Glo viability, 144 h; at 0.000305 µM; OCI-C5x cells; without rucaparib; hits give low values

| SMILES | viability |
| --- | --- |
| CS(=O)c1ccc(-c2nc(-c3ccc(F)cc3)c(-c3ccncc3)[nH]2)cc1 (stereo not given) | 139% |
| O=c1cc(-c2cccc3c2Sc2ccccc2S3)oc(N2CCOCC2)c1 | 119% |
| O=C(O)c1ccc(-c2c[nH]c3ncc(-c4ccccc4)cc23)cc1C1CCCC1 | 105% |
| N#Cc1c(O)c2c(-c3ccc(-c4ccccc4O)cc3)csc2[nH]c1=O | 121% |
| O=c1[nH]c(-c2ccc(C(F)(F)F)cc2)nc2c1CSCC2 | 93.7% (active) |

same assay, conditions: patient-derived ovarian cancer cells, CellTiter-Glo viability, 144 h; at 0.000305 µM; OCI-P5x cells; with rucaparib 20 µM; hits give low values; 100% = cells with rucaparib alone

| SMILES | viability |
| --- | --- |
| CS(=O)c1ccc(-c2nc(-c3ccc(F)cc3)c(-c3ccncc3)[nH]2)cc1 (stereo not given) | 109% |
| O=c1cc(-c2cccc3c2Sc2ccccc2S3)oc(N2CCOCC2)c1 | 105% |
| O=C(O)c1ccc(-c2c[nH]c3ncc(-c4ccccc4)cc23)cc1C1CCCC1 | 85.9% (active) |
| N#Cc1c(O)c2c(-c3ccc(-c4ccccc4O)cc3)csc2[nH]c1=O | 114% |
| O=c1[nH]c(-c2ccc(C(F)(F)F)cc2)nc2c1CSCC2 | 98.7% (active) |

same assay, conditions: patient-derived ovarian cancer cells, CellTiter-Glo viability, 144 h; at 0.000305 µM; OCI-P5x cells; without rucaparib; hits give low values

| SMILES | viability |
| --- | --- |
| CS(=O)c1ccc(-c2nc(-c3ccc(F)cc3)c(-c3ccncc3)[nH]2)cc1 (stereo not given) | 111% |
| O=c1cc(-c2cccc3c2Sc2ccccc2S3)oc(N2CCOCC2)c1 | 109% |
| O=C(O)c1ccc(-c2c[nH]c3ncc(-c4ccccc4)cc23)cc1C1CCCC1 | 89.5% (active) |
| N#Cc1c(O)c2c(-c3ccc(-c4ccccc4O)cc3)csc2[nH]c1=O | 119% |
| O=c1[nH]c(-c2ccc(C(F)(F)F)cc2)nc2c1CSCC2 | 103% |

same assay, conditions: patient-derived ovarian cancer cells, CellTiter-Glo viability, 144 h; at 0.00122 µM; OCI-C5x cells; with rucaparib 10 µM; hits give low values; 100% = cells with rucaparib alone

| SMILES | viability [%] |
| --- | --- |
| CS(=O)c1ccc(-c2nc(-c3ccc(F)cc3)c(-c3ccncc3)[nH]2)cc1 (stereo not given) | 123 |
| O=c1cc(-c2cccc3c2Sc2ccccc2S3)oc(N2CCOCC2)c1 | 122 |
| O=C(O)c1ccc(-c2c[nH]c3ncc(-c4ccccc4)cc23)cc1C1CCCC1 | 106 |
| N#Cc1c(O)c2c(-c3ccc(-c4ccccc4O)cc3)csc2[nH]c1=O | 115 |
| O=c1[nH]c(-c2ccc(C(F)(F)F)cc2)nc2c1CSCC2 | 108 |

same assay, conditions: patient-derived ovarian cancer cells, CellTiter-Glo viability, 144 h; at 0.00122 µM; OCI-C5x cells; without rucaparib; hits give low values

| SMILES | viability |
| --- | --- |
| CS(=O)c1ccc(-c2nc(-c3ccc(F)cc3)c(-c3ccncc3)[nH]2)cc1 (stereo not given) | 135% |
| O=c1cc(-c2cccc3c2Sc2ccccc2S3)oc(N2CCOCC2)c1 | 121% |
| O=C(O)c1ccc(-c2c[nH]c3ncc(-c4ccccc4)cc23)cc1C1CCCC1 | 118% |
| N#Cc1c(O)c2c(-c3ccc(-c4ccccc4O)cc3)csc2[nH]c1=O | 131% |
| O=c1[nH]c(-c2ccc(C(F)(F)F)cc2)nc2c1CSCC2 | 99.5% (active) |

same assay, conditions: patient-derived ovarian cancer cells, CellTiter-Glo viability, 144 h; at 0.00122 µM; OCI-P5x cells; with rucaparib 20 µM; hits give low values; 100% = cells with rucaparib alone

| SMILES | viability |
| --- | --- |
| CS(=O)c1ccc(-c2nc(-c3ccc(F)cc3)c(-c3ccncc3)[nH]2)cc1 (stereo not given) | 103% |
| O=c1cc(-c2cccc3c2Sc2ccccc2S3)oc(N2CCOCC2)c1 | 104% |
| O=C(O)c1ccc(-c2c[nH]c3ncc(-c4ccccc4)cc23)cc1C1CCCC1 | 90% (active) |
| N#Cc1c(O)c2c(-c3ccc(-c4ccccc4O)cc3)csc2[nH]c1=O | 119% |
| O=c1[nH]c(-c2ccc(C(F)(F)F)cc2)nc2c1CSCC2 | 107% |

same assay, conditions: patient-derived ovarian cancer cells, CellTiter-Glo viability, 144 h; at 0.00122 µM; OCI-P5x cells; without rucaparib; hits give low values

| SMILES | viability |
| --- | --- |
| CS(=O)c1ccc(-c2nc(-c3ccc(F)cc3)c(-c3ccncc3)[nH]2)cc1 (stereo not given) | 107% |
| O=c1cc(-c2cccc3c2Sc2ccccc2S3)oc(N2CCOCC2)c1 | 106% |
| O=C(O)c1ccc(-c2c[nH]c3ncc(-c4ccccc4)cc23)cc1C1CCCC1 | 99.6% (active) |
| N#Cc1c(O)c2c(-c3ccc(-c4ccccc4O)cc3)csc2[nH]c1=O | 107% |
| O=c1[nH]c(-c2ccc(C(F)(F)F)cc2)nc2c1CSCC2 | 106% |

same assay, conditions: patient-derived ovarian cancer cells, CellTiter-Glo viability, 144 h; at 0.00488 µM; OCI-C5x cells; with rucaparib 10 µM; hits give low values; 100% = cells with rucaparib alone

| SMILES | viability [%] |
| --- | --- |
| CS(=O)c1ccc(-c2nc(-c3ccc(F)cc3)c(-c3ccncc3)[nH]2)cc1 (stereo not given) | 134 |
| O=c1cc(-c2cccc3c2Sc2ccccc2S3)oc(N2CCOCC2)c1 | 118 |
| O=C(O)c1ccc(-c2c[nH]c3ncc(-c4ccccc4)cc23)cc1C1CCCC1 | 112 |
| N#Cc1c(O)c2c(-c3ccc(-c4ccccc4O)cc3)csc2[nH]c1=O | 111 |
| O=c1[nH]c(-c2ccc(C(F)(F)F)cc2)nc2c1CSCC2 | 121 |

same assay, conditions: patient-derived ovarian cancer cells, CellTiter-Glo viability, 144 h; at 0.00488 µM; OCI-C5x cells; without rucaparib; hits give low values

| SMILES | viability [%] |
| --- | --- |
| CS(=O)c1ccc(-c2nc(-c3ccc(F)cc3)c(-c3ccncc3)[nH]2)cc1 (stereo not given) | 139 |
| O=c1cc(-c2cccc3c2Sc2ccccc2S3)oc(N2CCOCC2)c1 | 119 |
| O=C(O)c1ccc(-c2c[nH]c3ncc(-c4ccccc4)cc23)cc1C1CCCC1 | 120 |
| N#Cc1c(O)c2c(-c3ccc(-c4ccccc4O)cc3)csc2[nH]c1=O | 126 |
| O=c1[nH]c(-c2ccc(C(F)(F)F)cc2)nc2c1CSCC2 | 102 |
